Publication PMC5540273 (PLoS ONE, 2017)

tested on: EPHB6
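Also: kd values determined as follow-up on hits from a single-replicate KINOMEscan panel screen.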

SMILES	Kd [nM]
Cl.c1ccc(Cn2cnc3cc(Nc4ncnc5ccccc45)ccc32)cc1 [GW272142]	510
COc1cc(Nc2nccc(N3CCC(NC(=O)C4COc5ccccc5O4)C3)n2)cc(OC)c1OC (centres unmarked) [GSK1379761]	110
Nc1nccc2scc(-c3ccc4c(c3)CCN4C(=O)Cc3ccccc3)c12 [GSK2576924]	340
COc1cc(Nc2nccc(N3CCC(NC(=O)C(C)c4ccc(Cl)cc4)C3)n2)cc(OC)c1OC (centres unmarked) [GSK1379757]	100
C[C@@H]1CC[C@H](C(=O)NC2CCCCC2)CN1c1cc(-c2ccc3c(N)n[nH]c3c2)nc(N)n1 [GSK2291363]	49
